From the supplement of paper PMC9135407
Several values for one entry are separate records, joined by “and”; a condition that tells them apart may be missing. Equal values may be shown once. Where a name gives a salt, the structure may show the parent alone. Out of some 5,800 compounds screened, about 620 (11%) showed activity. The entries come from a sample that favours actives as a whole. Unmarked numbers belong to inactive results.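 How the source made its calls: active = score above a cut-off or among the top three wells of a plate; in these data no inactive exceeds 0.85.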

Tested on: primary human hepatic stellate cells (donor 1)
Experiment: scaled lipid accumulation score (0 = DMSO-like, 1 = nortriptyline-like); higher = stronger HSC inactivation (lipid re-accumulation), active = hit call of the paper
Settings: 48 h
[1] = library stock concentration: 10 mM
[2] = library stock concentration: 3.33 mM
[3] = library stock concentration: 1 mM

CS(=O)(=O)c1ccc(Cn2c3c(c4cc(F)cc(F)c42)CCCC3CC(=O)O)cc1 (stereo not given)
scaled lipid accumulation score [1]: ≤ -0.006

O=C(O)c1ccc2c(c1)nc(Nc1cccc(Cl)c1)c1ccncc12
scaled lipid accumulation score (library stock concentration: 400 uM): ≤ -0.005 | scaled lipid accumulation score (library stock concentration: 2 mM): ≤ -0.005 | scaled lipid accumulation score [1]: ≤ -0.005

O=C(O)c1ccc2c(c1)nc(Nc1cccc(Cl)c1)c1ccncc12 [CX-4945 (Silmitasertib)]
scaled lipid accumulation score [2]: ≤ 0 | scaled lipid accumulation score [1]: ≤ 0

OC[C@H]1O[C@H]([S-])[C@H](O)[C@@H](O)[C@@H]1O.[Au+] [Aurothioglucose]
scaled lipid accumulation score (library stock concentration: 5.1 mM): 0.336 | scaled lipid accumulation score [1]: 0.397

Oc1cc(O)c2c(c1)O[C@H](c1ccc(O)c(O)c1)[C@@H](O)C2 (racemic) [Catechin-(+,-) hydrate]
scaled lipid accumulation score: ≤ 0

CCCCCCCCCCCCCCCCOCC(CO)OC (stereo not given) [1-Hexadecyl-2-O-methyl-glycerol]
scaled lipid accumulation score [3]: 0.003

CCCCC(C)(C)[C@H](O)C=C[C@H]1[C@H](O)CC(=O)[C@@H]1CCCCCCC(=O)O [16,16-dimethyl Prostaglandin E1]
scaled lipid accumulation score [3]: ≤ 0

CCC(O)/C=C/C=O (stereo not given) [4-hydroxy Hexenal]
scaled lipid accumulation score [3]: ≤ 0

CCCCC[C@H](O)/C=C/[C@H]1[C@H](O)CC(=O)[C@@H]1CCCCCCC(=O)NCCO [Prostaglandin E1 Ethanolamide]
scaled lipid accumulation score [3]: ≤ 0

O=c1cc(-c2ccc(O)cc2)oc2cc(O[C@@H]3O[C@H](CO)[C@@H](O)[C@H](O)[C@H]3O)cc(O)c12 [Cosmosiin]
scaled lipid accumulation score [1]: 0.333

CC(C)=CCC/C(C)=C\CO [Nerol]
scaled lipid accumulation score [1]: ≤ 0

CC(C)=CCC/C(C)=C/CC/C(C)=C/CC[C@]1(C)CCc2cc(O)c(C)c(C)c2O1 [.gamma.-Tocotrienol]
scaled lipid accumulation score [3]: ≤ 0

NC12CC3CC(CC(C3)C1)C2 [Symmetrel]
scaled lipid accumulation score [1]: 0.158

NC12CC3CC(CC(C3)C1)C2 [Amantadine hydrochloride]
scaled lipid accumulation score [1]: 0.29 and 0.659 | scaled lipid accumulation score (library stock concentration: 10.7 mM): 0.031

NC12CC3CC(CC(C3)C1)C2 [Amantadine HCl]
scaled lipid accumulation score [2]: ≤ 0 | scaled lipid accumulation score [1]: 0.042

NC12CC3CC(CC(C3)C1)C2 [Adamantamine fumarate]
scaled lipid accumulation score: 0.029

CC12CC3CC(C)(C1)CC(N)(C3)C2 [Memantine hydrochloride]
scaled lipid accumulation score (library stock concentration: 9.3 mM): 0.689 | scaled lipid accumulation score [1]: 0.344 and 0.653 and 0.597

CC12CC3CC(C)(C1)CC(N)(C3)C2 [Memantine Hydrochloride]
scaled lipid accumulation score: 0.399

CC12CC3CC(C)(C1)CC(N)(C3)C2
scaled lipid accumulation score [1]: 0.869 (active)

CC12CC3CC(C)(C1)CC(N)(C3)C2 [Memantine HCl]
scaled lipid accumulation score [2]: 0.012 | scaled lipid accumulation score [1]: 0.415

CC12CC3CC(C)(C1)CC(N)(C3)C2.Cl [Memantine hydrochloride]
scaled lipid accumulation score [1]: 1.05 (active)

COC(=O)CCCCCCC1C(O)CC(O)C1CCC(O)C#Cc1ccccc1F (stereo not given)
scaled lipid accumulation score [3]: ≤ 0

NC(=S)NCCC[C@H](N)C(=O)O [L-Thiocitrulline (hydrochloride)]
scaled lipid accumulation score [3]: 0.048

NC(=S)NCCC[C@H](N)C(=O)O [Thiocitrulline [L-Thiocitrulline]]
scaled lipid accumulation score (library stock concentration: 26.1 mM): 0.069

Cc1cccc(CC(=O)N2CCc3c2ccc(-c2cn(C)c4ncnc(N)c24)c3F)n1
scaled lipid accumulation score [2]: ≤ 0 | scaled lipid accumulation score [1]: ≤ -0.001

CCC(CC)CNc1cc(C(=O)NCCN(C)C)cc(S(=O)(=O)Nc2ccc(OC)cc2)c1
scaled lipid accumulation score [1]: 0.996 (active)

COc1cc(C(=O)NCc2ccc(OCCN(C)C)cc2)cc(OC)c1OC [Trimethobenzamide hydrochloride]
scaled lipid accumulation score: ≤ 0 | scaled lipid accumulation score (library stock concentration: 4.7 mM): 0.028 | scaled lipid accumulation score [1]: ≤ 0

CCN(CC)CCNC(=O)c1ccc(NS(C)(=O)=O)cc1 [Sematilide monohydrochloride monohydrate]
scaled lipid accumulation score [1]: ≤ -0.07

O=c1[nH][nH]c2nnc(-c3c(-c4ccccc4)nn4ccccc34)cc12 [ERK Inhibitor II, Negative Control]
scaled lipid accumulation score [2]: ≤ 0

C=CC[N+]1([C@H]2C[C@H]3[C@@H]4CC[C@H]5C[C@H](O)[C@@H](N6CCOCC6)C[C@]5(C)[C@H]4CC[C@]3(C)[C@H]2OC(C)=O)CCCC1 [Rocuronium Bromide]
scaled lipid accumulation score [2]: ≤ 0 | scaled lipid accumulation score [1]: ≤ 0

COc1ccc(C2(O)OC(=O)C(c3ccc4c(c3)OCO4)=C2Cc2cc(OC)c(OC)c(OC)c2)cc1 (stereo not given)
scaled lipid accumulation score [1]: 0.037

CCCCCCCCCCCC(=O)CC(=O)N[C@H]1CCOC1=O [N-3-oxo-tetradecanoyl-L-Homoserine lactone]
scaled lipid accumulation score [3]: ≤ 0

CC/C=C\C/C=C\C/C=C\CCCCCCCCCCCC(=O)O [Docosatrienoic acid (22:3 n-3)]
scaled lipid accumulation score [3]: ≤ -0.021

COc1cccc2c1[C@@H]1CN(CCCCn3c(=O)[nH]c4c(sc5ncc(-c6ccccc6)nc54)c3=O)C[C@@H]1CO2.Cl [Fiduxosin hydrochloride]
scaled lipid accumulation score [1]: 0.863 (active)

COc1ccc(/C=C/c2ccccc2F)cc1
scaled lipid accumulation score [3]: 0.063

C/N=C(/NC#N)NCCSCc1csc(NC(=N)N)n1 [Tiotidine]
scaled lipid accumulation score (library stock concentration: 6.4 mM): ≤ -0.006 | scaled lipid accumulation score [1]: 0.044

COc1cc2nc(N3CCCN(C)CC3)nc(NC3CCN(Cc4ccccc4)CC3)c2cc1OC.Cl.Cl.Cl.O
scaled lipid accumulation score [3]: 0.804 (active)
